# Measured values published in the supplement of paper PMC6555819.
# Tests used:
# Assay in all cases: PBM binding z-score (relative to random genomic background probes); higher = stronger binding; sequences stand for … in GC…GCGATTGACAGCGTAGAATGAAGG
# [1] = system: PPARg:RXRa DBDmut IVT, anti-RXR (DBD mutation: RXRa K156A/R161A, NR concentration 270 nM, RXRa partner concentration 90 nM)
# In short: (§1)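 Binding z-scores were set against random background probes. The data came from custom Agilent 4×180K protein-binding microarrays carrying double-stranded probes with 34-nt variable regions, incubated 1 h with ligand-free nuclear receptor dimers. Partner-specific antibodies detected binding, and scanned fluorescence was regression-normalized.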
# [2] = system: PPARg:RXRa IVT, anti-PPARg (NR concentration 270 nM, RXRa partner concentration 90 nM)
# In short: as §1
# [3] = system: PPARg DBDmut:RXRa IVT, anti-PPARg (DBD mutation: PPARg1 K132A/R137A, NR concentration 270 nM, RXRa partner concentration 90 nM)
# In short: as §1
# [4] = system: PPARg DBDmut IVT, anti-PPARg (DBD mutation: PPARg1 K132A/R137A, NR concentration 270 nM)
# In short: as §1
# [5] = system: PPARg homodimer (NR concentration 180 nM)
# In short: as §1
# [6] = system: PXR:RXRa (NR concentration 270 nM, RXRa partner concentration 90 nM)
# In short: as §1
# [7] = system: PXR homodimer (NR concentration 270 nM)
# In short: as §1
# [8] = system: RARa:RXR (NR concentration 270 nM, RXRa partner concentration 90 nM)
# In short: as §1
# [9] = system: RARa homodimer (NR concentration 270 nM)
# In short: as §1
# [10] = system: RARb:RXRa (NR concentration 270 nM, RXRa partner concentration 90 nM)
# In short: as §1
# [11] = system: RARb homodimer (NR concentration 270 nM)
# In short: as §1
# [12] = system: RARg:RXRa (NR concentration 270 nM, RXRa partner concentration 90 nM)
# In short: as §1
# [13] = system: RARg homodimer (NR concentration 270 nM)
# In short: as §1
# [14] = system: RXRa DBDmut IVT, anti-RXR (DBD mutation: RXRa K156A/R161A, NR concentration 90 nM)
# In short: as §1
# [15] = system: RXRa homodimer (NR concentration 180 nM)
# In short: as §1
# [16] = system: THRa:RXRa (NR concentration 90 nM, RXRa partner concentration 90 nM)
# In short: as §1
# [17] = system: THRa homodimer (NR concentration 90 nM)
# In short: as §1
# [18] = system: VDR homodimer (NR concentration 270 nM)
# In short: as §1
Sequence,PBM binding z-score [1],PBM binding z-score [2],PBM binding z-score [3],PBM binding z-score [4],PBM binding z-score [5],PBM binding z-score [6],PBM binding z-score [7],PBM binding z-score [8],PBM binding z-score [9],PBM binding z-score [10],PBM binding z-score [11],PBM binding z-score [12],PBM binding z-score [13],PBM binding z-score [14],PBM binding z-score [15],PBM binding z-score [16],PBM binding z-score [17],PBM binding z-score [18]
CGTCCAATGTCAAAGGTCAGTGAAGAGATGACGG,0.671,3.16,0.777,0.834,4.53,4.53,0.54,6.27,2,4.36,4.3,5.61,5.43,1.04,6.57,2.97,0.388,1.07
ATGGAAAGGTCGAGGTGAGTATAGAGAAAGGGAA,0.536,2.48,1.74,0.527,1.67,2.55,1.05,3.1,1.32,4.07,3.16,4.21,4.21,0.469,4.53,3.15,1.47,0.902
TCTTGTAGATCAAAGTTTAAGAAAGCCGAAGCCT,2.31,1.66,0.921,0.574,0.293,0.685,0.403,0.864,0.333,0.69,0.469,0.16,0.307,1.22,0.561,0.0453,-0.571,-0.214
CAAACTAGGTCACGGGAAGGTCAAAGTCCGCATG,8.72,9.17,2.85,3.73,5.61,5.97,1.41,7.17,1.78,5.43,5.63,8.25,7.46,2.31,6.72,4.73,3.09,3.1
CGTATTAGTTGACCATAAGGGCAACCGAAGCTCG,0.0759,0.784,0.0678,-0.147,1.44,0.388,0.0683,0.881,0.774,1.26,2.04,1.2,0.883,0.244,0.743,1.83,1.15,0.668
GGAACGAGGGCATTCGACTTGATAGCATGGCGAT,2.67,2.21,0.442,0.0396,-0.0413,0.499,0.283,-0.119,-0.012,1.6,0.502,1.11,1.52,3.17,0.731,0.81,-0.453,2.32
TCAGACAGGTGAAGGTAACTAAGGTACGCAGTCG,2.56,1.27,0.501,0.42,0.309,0.646,0.152,1.22,0.362,1.24,0.841,0.733,0.744,1.14,1.05,1.43,0.595,-0.102
TAGCCTAGGTCATTGGGCCAGTAGAGTACGCATC,2.83,3.89,-0.36,-0.247,0.811,1.57,-0.0607,2.13,-0.3,3.54,3.11,3.83,4.04,1.34,2.79,2.88,0.722,1.3
AGAATGAGGTTAAGATCAGGTAAACAGAATACAT,2.37,2.93,1.7,0.933,0.782,1.52,0.259,2.3,0.662,1.98,0.989,2.66,1.76,1.17,2.81,3.55,1.36,0.461
CCTTACGGGTCACTCCAGGTTTTAGCATCGGAGT,2.81,3.28,2.95,0.802,3.03,3.61,0.181,4.14,0.643,3.68,2.77,4.49,4.02,1.79,4.23,4.31,0.0902,1.74
CGTCCAAGGTCATAGGAGGTCCGTGAAGACAGAT,3.08,3.47,0.84,0.63,3.87,4.93,1.26,4.68,1.62,5.04,3.8,5.84,5.85,3.86,6.02,4.51,2.24,3.33
CAGACTAGGTCAAGGTCAAAGTCGGTTTGTGCCA,7.69,7.9,3.1,0.467,3.79,5.16,1.76,5.07,1.4,5.05,5.11,6.12,6.67,2.61,6.04,4.32,3.45,4.18
TCATATAGGTAAGGGTGAAAGTCGAACGATATGA,2.65,2.84,1.53,1.28,1.03,0.664,0.181,1.14,0.462,1.13,0.703,0.914,0.595,0.475,1.36,0.89,-0.108,-0.201
CCTACTGGGCCAGGGTCATTGATCAGTCAAAGCA,1.49,3.62,-1.03,-0.896,0.994,3.06,0.381,3.61,-0.641,2.51,2.52,3.5,2.02,0.154,3.7,2.7,0.841,2.48
AGTCAAAGTTTAGGACGAGGTAACGTAAAGCACG,-0.369,0.311,0.476,0.0826,0.281,0.168,-0.0643,0.219,0.258,1.41,0.774,0.936,1.26,0.5,0.477,2.59,1.51,0.0811
TCTCGGACGACACGAAGGTCAGAGCTTTCCAGAG,1.39,0.576,-1.3,-0.777,1.07,1.61,-0.245,1.95,0.13,2.8,3.12,2.49,2.65,0.495,2,1.53,0.0855,0.189

Sequence,PBM binding z-score [1],PBM binding z-score [2],PBM binding z-score [3],PBM binding z-score [4],PBM binding z-score [5],PBM binding z-score [6],PBM binding z-score [7],PBM binding z-score [8],PBM binding z-score [9],PBM binding z-score [10],PBM binding z-score [11],PBM binding z-score [12],PBM binding z-score [13],PBM binding z-score [14],PBM binding z-score [15],PBM binding z-score [16],PBM binding z-score [17],PBM binding z-score [18]
CGAACTAGCTCATCCAGGACAGTGAATACATTGA,0.221,-0.126,-0.227,0.607,0.205,-0.344,0.167,-0.0855,-0.0939,-0.208,0.118,-0.191,0.156,0.64,0.0877,1,0.936,0.271
TCTAGTTGGTCACGGAGGTCACACAGGACGGGTA,2.41,4.28,0.872,-0.126,3.68,4.78,3.02,4.72,1.58,3.98,4.25,4.69,4.9,0.898,4.86,3.75,2.62,3.06
CGTCAAAGTTCAACTAAGATAACGTAAAGCACGC,0.308,2.03,1.72,2.53,4.35,4.78,3.71,4.27,2.93,5.08,3.75,5.82,6.58,4.65,5.25,2.98,0.329,3.75
CCTTACGGGTCACTCCAGGTTATAGGATCGGAGT,2.49,4,0.265,0.385,1.86,5.21,0.588,4.1,0.817,3.8,3.21,4.55,4.56,1.45,4.79,4.95,0.641,1.51
CCTTACGGCTCAAGGTTATAGCACGGGTGGTACG,-0.441,-0.312,-1.23,-0.222,0.358,0.204,0.404,0.389,0.282,0.562,0.426,0.285,0.278,-0.298,0.615,1.05,0.716,0.469
TAGCCTAGGTCATGGGCCAGAATACCACGCGAAC,1.38,3.09,-0.303,-0.638,0.86,1.54,-0.601,2.51,0.121,3.73,2.86,4.27,4.29,0.064,3.81,2.89,1.07,-0.109
GCTTACGGGTCAAAGGTTATATCATGAATAGAAT,4.73,5.93,2.65,2.07,4.59,6.41,0.529,8.44,1.02,4.55,3.32,6.74,4.71,2.66,9.55,4.12,0.113,2.09
CCGACTGGGGCACAAGGTTACCATAAGCCAGCCC,3.82,4.45,-0.334,-0.282,1.62,0.226,-0.93,0.828,-0.242,1.46,1.59,1.46,1.12,-0.589,0.82,1.37,0.35,-0.201
TAGCCTAGGTCAGATCGGGCCGGTATACGCTATA,0.592,1.34,-0.27,-0.214,0.114,0.345,-0.722,0.515,-0.746,2.98,1.98,2.67,3.43,-0.551,0.992,3.11,0.09,-0.328
GATACAGGGTCAAGGCCAGAGGACGCGTATTGAT,2.29,3.97,0.837,0.968,2.75,3.68,0.296,4.56,1.16,4.44,3.63,5.29,4.94,2.07,5.78,3.64,1.43,2.28
CAAACTAGGTTACGAAAGGTCAAAGTCGAATGAC,7.07,7.68,2.53,2.93,4.81,6.22,1.73,6.69,3.24,4.82,5,6.3,5.88,1.6,6.62,4.48,1.51,2.58
CAAACTAAGTCAAAGGTCAAAGTCGAGCCAACCA,3.49,6.79,1.69,2.86,5.3,6.14,2.15,7.85,3.31,4.95,4.68,6.82,5.86,2.2,8.46,3.74,0.739,2.93
TCTTGTAGATTAGCAGGTTAAGAAAGCTGGCCAA,1.76,0.791,-0.369,-0.0447,0.0886,0.329,0.0335,0.552,0.796,0.197,0.292,-0.0657,-0.174,0.682,0.386,0.458,-0.511,-0.173
AGAATGAGGTTACCAAAGATCGGGGAAACGCTTG,4.19,3.16,0.767,-0.00143,0.441,1.3,-0.247,1.86,-0.246,2.09,0.666,1.91,1.43,1.5,2.5,2.71,0.699,-0.00618
AGAATGAGGTTAAGATCAGGGTAACAGAATACAT,3.19,3.28,1.74,0.532,1.13,1.73,0.602,2.85,0.262,2.08,1.41,2.69,1.65,1.08,2.85,3.16,1.45,0.804
